Experimental data reported in PubChem BioAssay (NCI).
Compounds without any hit were thinned out: in the full panel of roughly 83,000, 20% have a hit.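 The endpoint reported here, percent growth, reads 100 for growth as untreated, 0 for no net growth and -100 for all cells dead.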 Unmarked numbers belong to inactive results. The source made the active and inactive calls. Rule for the calls: active = growth percent below 10; inactive = the rest.

Tests used:
Assay in all cases: NCI-60 one-dose screen, 48 h (100 = growth as untreated, 0 = no growth, -100 = all killed)
Conditions in all cases: 10 µM unless noted
[1] = system: NCI-H23 lung
[2] = system: NCI-H226 lung
[3] = system: NCI-H322M lung
[4] = system: HOP-62 NSCLC
[5] = system: NCI-H460 lung
[6] = system: HOP-92 NSCLC
[7] = system: NCI-H522 lung
[8] = system: A549/ATCC NSCLC
[9] = system: 786-0 renal
[10] = system: COLO 205 colon
[11] = system: DU-145 prostate
[12] = system: K-562 leukemia
[13] = system: MALME-3M melanoma
[14] = system: MDA-MB-231 breast
[15] = system: RXF 393 renal
[16] = system: SF-268 CNS
[17] = system: SF-295 CNS
[18] = system: SF-539 CNS
[19] = system: UACC-257 melanoma
[20] = system: M14 melanoma

| SMILES | growth [1] | growth [2] | growth [3] | growth [4] | growth [5] | growth [6] | growth [7] | growth [8] | growth [9] | growth [10] | growth [11] | growth [12] | growth [13] | growth [14] | growth [15] | growth [16] | growth [17] | growth [18] | growth [19] | growth [20] |
| --- | --- | --- | --- | --- | --- | --- | --- | --- | --- | --- | --- | --- | --- | --- | --- | --- | --- | --- | --- | --- |
| CC1CCc2c(sc3nc(SCC(=O)c4cccc([N+](=O)[O-])c4)n(-c4ccccc4)c(=O)c23)C1 (stereo not given) | 47.4% | 66.6% | 97.9% | 77.7% | 97.1% | 85.5% | 54.3% | 89.7% | 56.6% | 106% | 63.1% | 57.1% | 111% | 10.1% | 99.9% | 73.2% | 74.2% | -10.9% (active) | 97.8% | 80.6% |
| Cn1cc(-c2cc(N)n3nc(-c4c[nH]c5ccc(F)cc45)cc3n2)c2cc(Br)cnc21 | 94.3% | 68.6% | 80.1% | 71.1% | 57.5% | 27.3% | 27.6% | 54% | 44.4% | 119% | 69.9% | -69% (active) | 75.6% | 13.2% | 11.7% | 89.3% | 69.6% | 52.8% | 84.6% | 55.4% |
| O=C(Nc1nc2ccc([N+](=O)[O-])cc2s1)Nc1ccccc1F | 6.62% (active) | 10.9% | 8.1% (active) | 6.89% (active) | 2.96% (active) | -3.78% (active) | -16.6% (active) | 12.2% | 7.95% (active) | 21.9% | 25.8% | 7.7% (active) | -2.16% (active) | 4.62% (active) | 5.7% (active) | 29.5% | 3% (active) | -8.34% (active) | -4.98% (active) | 16.5% |
| COc1cccc(-c2ccc(/C=N/NC(=O)c3[nH]c4ccc(Br)cc4c3-c3ccccc3)s2)c1 | -41.9% (active) | -1.63% (active) | 49.1% | 14.6% | -15.4% (active) | 43.1% | -65.4% (active) | 10.7% | -12.2% (active) | -28.7% (active) | 2.3% (active) | 15.7% | 33.1% | -20.5% (active) | -63% (active) | -9.89% (active) | -46.2% (active) | -83.9% (active) | 45.7% | -4.68% (active) |
| O=C(c1ccc(O)cc1)C1[C@H](c2ccccc2Br)[C@@H](c2ccccc2)NC12C(=O)Nc1ccccc12 (stereo not given in full) | 34.3% | 53.3% | 61.6% | 59.8% | 33.1% | 38.8% | -21.1% (active) | 22.9% | 28.8% | 28% | 63.1% | 29.4% | 71.6% | 41% | 20.8% | 49.1% | 27.9% | 55% | 45.8% | 58.6% |
| COc1ccc(-c2cc(C(=O)Oc3ccc(C=O)cc3OC)nn2-c2ccc(S(C)(=O)=O)cc2)cc1 | 96% | 104% | 106% | 104% | 105% | 110% | 68.3% | 105% | 113% | 133% | 110% | 96.1% | 105% | 94.3% | 122% | 103% | 110% | 106% | 115% | 117% |
| COc1ccccc1Nc1nnc(-c2c[nH]c3ccccc23)o1 | 12.6% | 47.1% | 43.5% | 26.3% | 10.8% | 16.1% | -31.5% (active) | 21.9% | 9.22% (active) | -38.8% (active) | 12.6% | 7.09% (active) | 44.1% | 3.73% (active) | -48.2% (active) | 47.7% | -28.8% (active) | -40.3% (active) | 44.7% | 20.5% |
| CN(C)CCCNC(=S)Nc1ccc(/C=C/c2ccc(Cl)cc2)cc1 | -89.2% (active) | -20.2% (active) | -95% (active) | -50.8% (active) | -35.8% (active) | -53.3% (active) | -51.9% (active) | -36% (active) | -37.4% (active) | -58% (active) | -61.8% (active) | 4.54% (active) | -95% (active) | -100% (active) | -25.8% (active) | 0.261% (active) | -51.7% (active) | -68.6% (active) | -79.9% (active) | -63.5% (active) |
